29 compounds from PubChem BioAssay (Tox21) can be followed below.

The nature of test [1]: A CellTox Green Cytotoxicity Assay to monitor cytotoxicity in HEK293 cells - 16 hour (AID 1224888). Note: nearly all actives have a fitted effect of over 35% in size. Put shortly: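 Cells (HEK293, 600/well) and dye reagent are dispensed together. After 5 h at 37 C, 23 nL compound is pinned in. Plates stay at 37 C for 40 h with fluorescence read at 0h, 8h, 16h, 24h, 32h and 40h.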
A short description of test [2]: qHTS RealTime-Glo MT Cell Viability Assay in HepG2 cells - 0 hour (AID 1224889). Note: nearly all actives have a fitted effect of over 50% in size. In a few lines: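 Cells + NanoLuc/prosubstrate dispensed (600 cells/well) → 5 h at 37 C/5% CO2 → compounds in DMSO transferred → 40 h incubation at 37 C, luminescence read at 0, 8, 16, 24, 32, 40 h.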
Test [3] can be described thus: A CellTox Green Cytotoxicity Assay to monitor cytotoxicity in HepG2 cells - 8 hour (AID 1224890). Note: nearly all actives have a fitted effect of over 45% in size. Note: potency is the fitted concentration of half-maximal effect. Put shortly:
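Cells and non-lytic dye reagent are dispensed together (600 HepG2 cells/well) and incubated 5 h before DMSO compound transfer. Kinetic fluorescence is then recorded in the same wells during 40 h at 37 C.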

A short description of test [4]: qHTS assay to identify small molecule antagonists of the estrogen receptor alpha (ER-alpha) signaling pathway using the BG1 cell line in the presence of 0.1 nM 17-beta-estradiol - cell viability counter screen (AID 1259241). Note: nearly all actives have a fitted effect of over 40% in size. In a few lines:
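CellTiter-Fluor read (30 min, 37C) on ER-alpha/ERE-luc VM7Luc4E2 cells; 22 hr compound treatment; agonist 0.1 nM E2 final; same-well multiplex.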

Test [5] in a line: qHTS assay to identify small molecule antagonists of the androgen receptor (AR) signaling pathway using the MDA cell line in the presence of 0.5 nM R1881 - cell viability counter screen (AID 1259242). Note: nearly all actives have a fitted effect of over 45% in size. In a few lines:
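Steps: plate MDA-kb2 cells, rest 5 hr at 37C without CO2; pin in compounds in DMSO; add R1881 to 0.5 nM final; incubate 16 hr; add CellTiter-Fluor, 30 min; read fluorescence.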

Test [6] can be described thus: qHTS assay to identify small molecule HDAC inhibitors (AID 1259364).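 Note: wild-type HCT-116 cells with endogenous class I/II HDAC activity; top concentration of the series differs between compounds; nearly all actives have a fitted effect of over 45% in size.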 Put shortly:
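Cells (HCT-116, wild type) are seeded at 1,500 per well, incubated overnight, treated with compound in DMSO for 2 hr, then developed with HDAC-Glo I/II reagent for 30 min at room temperature.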

Test [7] can be described thus: qHTS assay to identify small molecule HDAC inhibitors - cell viability counter screen (AID 1259365). Note: series mostly up to about 92 µM; nearly all actives have a fitted effect of over 50% in size. In a few lines: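 To flag cytotoxic hits, 1,500 wild-type HCT-116 cells per well, plated the day before, receive test compounds for 2hr at 37 C before CellTiter-Glo reagent and a luminescence read.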
The target of test [8] is Estrogen receptor (Homo sapiens) (UniProt P03372). Kind of test: qHTS assay to identify small molecule antagonists of the estrogen receptor alpha (ER-alpha) signaling pathway using the BG1 cell line in the presence of 0.1 nM 17-beta-estradiol (AID 1259244). Note: nearly all actives have a fitted effect of over 50% in size. In a few lines:
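Antagonist mode: compounds in DMSO are pinned onto VM7Luc4E2 reporter cells, 0.1 nM final 17beta-estradiol is added, and after 22 h at 37C luciferase luminescence is measured with ONE-Glo.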

The target of test [9] is Androgen receptor (Homo sapiens) (UniProt P10275). Kind of test: qHTS assay to identify small molecule antagonists of the androgen receptor (AR) signaling pathway using the MDA cell line in the presence of 0.5 nM R1881 (AID 1259243). Note: nearly all actives have a fitted effect of over 50% in size. In a few lines: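 Stably transfected MDA-kb2 cells express luciferase from an MMTV promoter bearing both AR and GR response elements. Compounds plus 0.5 nM R1881 (final) were incubated 16 hr at 37C without CO2, then luminescence measured.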
Androgen receptor (Homo sapiens), sequence (P10275 whole entry, looked up): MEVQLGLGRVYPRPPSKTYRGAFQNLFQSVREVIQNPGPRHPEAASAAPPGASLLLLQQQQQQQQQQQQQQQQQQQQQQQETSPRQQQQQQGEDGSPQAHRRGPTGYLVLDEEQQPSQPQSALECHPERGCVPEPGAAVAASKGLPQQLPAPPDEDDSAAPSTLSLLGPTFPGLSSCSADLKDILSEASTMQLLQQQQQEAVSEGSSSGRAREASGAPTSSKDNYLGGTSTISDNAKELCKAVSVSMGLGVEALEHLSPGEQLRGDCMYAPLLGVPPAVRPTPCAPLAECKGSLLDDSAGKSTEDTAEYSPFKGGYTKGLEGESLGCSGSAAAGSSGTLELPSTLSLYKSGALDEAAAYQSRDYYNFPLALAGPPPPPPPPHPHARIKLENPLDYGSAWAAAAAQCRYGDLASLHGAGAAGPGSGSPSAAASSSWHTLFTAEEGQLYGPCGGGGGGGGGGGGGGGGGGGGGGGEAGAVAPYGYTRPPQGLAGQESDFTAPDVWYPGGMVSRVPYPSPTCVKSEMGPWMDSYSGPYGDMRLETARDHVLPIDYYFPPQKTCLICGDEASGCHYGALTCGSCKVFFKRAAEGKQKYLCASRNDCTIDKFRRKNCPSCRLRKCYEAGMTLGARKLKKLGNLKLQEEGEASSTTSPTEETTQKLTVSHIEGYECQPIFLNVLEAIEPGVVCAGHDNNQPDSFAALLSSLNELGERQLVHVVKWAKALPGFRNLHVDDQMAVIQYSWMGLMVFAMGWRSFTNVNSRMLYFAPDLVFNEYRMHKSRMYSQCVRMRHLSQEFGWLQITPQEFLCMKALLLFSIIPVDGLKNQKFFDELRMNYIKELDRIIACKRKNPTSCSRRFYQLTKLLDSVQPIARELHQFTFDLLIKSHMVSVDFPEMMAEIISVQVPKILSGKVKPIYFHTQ

Test [10] in a line: qHTS assay to identify small molecule phospholipidosis (PLD) inducers (AID 1259344; active = well fitted curve in the direction sought with a large enough effect; an effect the other way counts as inactive or inconclusive). Put shortly: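 Accumulated phospholipid, stained red by LipidTOX during 24 h compound treatment of HepG2 cells at 37 C, is quantified from images as pit number and intensity, normalised per cell using Hoechst-stained nuclei.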

Each structure is given as a SMILES string. A number with no mark means an inactive call. Results filed as inconclusive are left out. Activity calls are given as the source filed them. Unless noted, calls come from the whole dose curve; as a rule, active = well fitted curve in the direction sought with a large enough effect in the repeat runs; inconclusive = weak or mixed curves; inactive = no such curve, though single readings can be large; an effect the other way counts as inactive or inconclusive. Non-standard residues stand in square brackets, D forms with d. Residues, ends and D or L forms follow the SMILES beside them. *: point of attachment. Sta = CC(C)C[C@H](N)[C@@H](O)CC(=O)O; Isovaleryl = CC(C)CC(=O)*
% is set by controls: 0 for no effect and ±100 for the full control effect.

Estrogen receptor (Homo sapiens), sequence (P03372 whole entry, looked up): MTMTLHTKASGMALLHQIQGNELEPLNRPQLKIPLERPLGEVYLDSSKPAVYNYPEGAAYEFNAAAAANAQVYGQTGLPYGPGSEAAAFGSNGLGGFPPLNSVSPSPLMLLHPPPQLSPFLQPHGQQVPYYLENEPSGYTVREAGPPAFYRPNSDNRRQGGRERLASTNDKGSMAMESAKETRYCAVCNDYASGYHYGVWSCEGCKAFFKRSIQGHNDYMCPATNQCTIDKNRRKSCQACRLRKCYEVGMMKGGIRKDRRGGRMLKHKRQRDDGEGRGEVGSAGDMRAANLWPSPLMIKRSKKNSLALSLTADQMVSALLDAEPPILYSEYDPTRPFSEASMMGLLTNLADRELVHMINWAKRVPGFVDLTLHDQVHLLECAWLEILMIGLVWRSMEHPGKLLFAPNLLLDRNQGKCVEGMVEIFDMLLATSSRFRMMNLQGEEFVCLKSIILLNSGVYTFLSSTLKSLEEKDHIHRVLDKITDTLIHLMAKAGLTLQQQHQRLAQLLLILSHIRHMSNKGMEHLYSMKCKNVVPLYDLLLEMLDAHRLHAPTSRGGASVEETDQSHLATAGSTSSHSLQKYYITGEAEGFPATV

Regarding `CCCCCCCCCCCCCCCC/C=C/C1CC(=O)OC1=O` (configuration not stated), the Potency result in test [1], in test [2], in [3] and in test [6] was “inactive” each time. Moreover, the outcome in [4], in test [5] and in test [7] was inactive.
Turning to `CC(C)=CCC/C(C)=C\C#N`, the Potency result in test [1], in test [2], in [3] and in test [6] was “inactive” each time. Further, the outcome in test [5], in [8] and in test [7] was inactive.
Regarding `C=CC(=O)OCCOCCOCC`, the Potency result in test [1], in test [2], in test [3] and in test [6] was “inactive” in each case. In addition, the result in [4], in test [5] and in [7] was inactive.
With `CC(=O)c1c(C)cc(C(C)(C)C)cc1C`, the Potency result in test [1], in [2] and in [6] was “inactive” throughout. Moreover, the Potency in test [3] is 43.6 µM (active). Moreover, the result in [4], in test [5] and in test [7] was inactive.
`CCCC(=O)C(CC)Sc1ccoc1C` (configuration not stated): the Potency entry in test [1], in test [3], in [9] and in test [6] was “inactive” each time. Further, the outcome in test [4], in test [5] and in test [7] was inactive.
As for `CC(C)(C)C(=O)CC(=O)C(C)(C)C`, the Potency entry in test [1], in [2], in [3] and in [6] was “inactive” throughout. Moreover, the result in [4], in test [5] and in test [7] was inactive.
For `c1cc2ccc3ccc4ccc5cccc6c(c1)c2c3c4c56`, the activity change in [1] is -11.1% [at 2.72 µM, hits give high values]. Further, the activity change, negative = cytotoxicity was 3.24% [at 2.72 µM] in test [2], 10.7% [at 3.27 µM] in test [4] and 2.08% [at 3.27 µM] in test [7]. In test [3], the cytotoxicity increase is -16.5% [at 2.72 µM]. Besides, the viability change, negative = cytotoxic in test [5] was 1.62% [at 3.26 µM]. The activity change, negative = inhibition in test [6] was -0.743% [at 3.27 µM].
As to `O=C1Nc2ccccc2C1=O`, the Potency result in test [1], in test [2], in test [3] and in test [6] was “inactive” throughout. In addition, the outcome in test [4], in [5] and in test [7] was inactive.
With `CCCCCCCC(=O)N(C)C`, the Potency result in [1], in [2] and in test [6] was “inactive” throughout. Besides, the result in test [4], in test [5], in [8] and in test [7] was inactive.
On to `COc1ccc(Cl)cc1C`, for which the Potency entry in test [1], in [2], in [3] and in [6] was “inactive” throughout. Further, the outcome in test [4], in test [5] and in test [7] was inactive.
Consider `CC[N+](C)(CC)CC`, for which the Potency entry in [1], in [2], in test [3] and in test [6] was “inactive” in each case. The outcome in test [4], in [5] and in test [7] was inactive.
For `CCC(C)(C)C`, the Potency result in [1], in [2], in test [3] and in [6] was “inactive” in each case. Also, the outcome in test [5], in test [8] and in test [7] was inactive.
As for `Cc1ccc2ccccc2n1`, the Potency result in test [1], in [2], in test [3] and in test [6] was “inactive” throughout. For the same compound, the result in test [4], in test [5] and in test [7] was inactive.
As to `COC(=O)/C=C(\C)CCC=C(C)C`, the Potency entry in test [1], in [2], in test [3] and in [6] was “inactive” in each case. For the same compound, the result in [4], in test [5] and in test [7] was inactive.
With `Cc1ccc(O)c([N+](=O)[O-])c1`, the Potency result in test [1], in test [2], in test [3] and in test [6] was “inactive” in each case. The result in test [4], in test [5] and in test [7] was inactive.
Take `COc1cc(C(=O)NC2CCCNC2)cc(OC)c1OC` (configuration not stated): the Potency result in test [1], in test [3], in [10] and in test [6] was “inactive” in each case. Besides, the result in [4], in test [5] and in [7] was inactive.
With `Cc1nc2ccc(Cl)cc2[nH]1`, the Potency result in test [1], in test [2] and in test [3] was “inactive” throughout. Besides, the result in [4], in test [5] and in test [7] was inactive.
Turning to `CCCCCCC(=O)c1ccccc1`, the Potency result in [1], in test [2], in [3] and in test [6] was “inactive” each time. Besides, the outcome in test [4], in test [5] and in [7] was inactive.
In the case of `CCCCCCCCS(=O)(=O)O`, the Potency entry in test [1], in test [2], in test [3] and in [6] was “inactive” each time. The result in [4], in test [5] and in test [7] was inactive.
Consider `CCCCOCCCC`, for which the Potency result in test [2], in test [3] and in [6] was “inactive” in each case. Further, the outcome in test [4], in test [5], in [8] and in test [7] was inactive.
With `CCNC(=O)C(C)OC(=O)Nc1ccccc1` (configuration not stated), the Potency entry in test [1], in [2], in test [3] and in test [6] was “inactive” in each case. Besides, the result in [5], in test [8] and in [7] was inactive.
In the case of `CCCCCC(=O)CC`, the Potency result in test [1], in [2], in [3] and in [6] was “inactive” throughout. For the same compound, the result in test [4], in [5] and in [7] was inactive.
Turning to `O=c1c(O)c(O)c1=O`, the Potency entry in test [1], in test [2], in [3] and in test [6] was “inactive” throughout. Also, the outcome in [4], in test [5] and in test [7] was inactive.
On to `CC(C)(Sc1cc(C(C)(C)C)c(O)c(C(C)(C)C)c1)Sc1cc(C(C)(C)C)c(O)c(C(C)(C)C)c1`, for which the Potency entry in test [1], in [2], in test [3] and in [6] was “inactive” in each case. Besides, the result in test [4], in [5] and in [7] was inactive.
Turning to `C=CCN(CC=C)CC=C`, the Potency entry in [1], in test [2], in test [3] and in test [6] was “inactive” in each case. Moreover, the result in test [4], in [5] and in test [7] was inactive.
Take `CC(C)C(C)C`: the Potency entry in test [1], in test [2], in [3] and in test [6] was “inactive” each time. In addition, the outcome in test [4], in test [5] and in [7] was inactive.
For the compound `CC1(C)CC(N)CC(C)(C)N1`, the Potency entry in [1], in [2], in test [3] and in [6] was “inactive” each time. For the same compound, the result in test [4], in test [5] and in test [7] was inactive.
In the case of `OCCC(F)(F)C(F)(F)C(F)(F)C(F)(F)C(F)(F)C(F)(F)F`, the Potency result in test [1], in [2], in test [3] and in test [6] was “inactive” throughout. The outcome in test [4], in test [5] and in test [7] was inactive.
For the compound `CC(C)CC(=O)N[C@H](C(=O)N[C@H](C(=O)N[C@@H](CC(C)C)[C@@H](O)CC(=O)N[C@@H](C)C(=O)N[C@@H](CC(C)C)[C@@H](O)CC(=O)O)C(C)C)C(C)C` (Isovaleryl-VV[Sta]A[Sta]-OH), the Potency entry in test [1], in test [2], in test [10] and in test [6] was “inactive” each time. Further, the outcome in test [4], in test [5] and in test [7] was inactive.
